POLB inh – inhibitors of human DNA polymerase beta. Pol beta primer extension/strand displacement, fluorescence kinetic. AID 485314. Potency, µM (top dose mostly 114 µM), for inactives: top-dose activity change, negative = inhibition, usual class: inhibitors. 340,000 compounds, 1.3% hits. P06746; note: potency is the fitted concentration of half-maximal effect; % is set by controls: 0 for no effect and ±100 for the full control effect
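Curves were derived by four-parameter Hill fits of normalized qHTS data. The kinetic fluorescent primer-extension read was taken at 0 and 10 min after 50 nM substrate, following a 15 min room-temperature preincubation of 10 nM enzyme with compounds.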
PI5P4K alpha inh – inhibitors of human PI5P4K alpha | PI5P4Kalpha enzyme, ADP-Glo luminescence, 60 min; hits give low values | max response, % | 330,000 compounds, 1.2% hits | AID 652105; active = max response of -50% or lower; inconclusive = between -30% and -50%; inactive = -30% or higher; note: value at the top dose of about 77 µM; % is set by controls: 0 for no effect and ±100 for the full control effect
Target sequence (P48426 whole entry, looked up): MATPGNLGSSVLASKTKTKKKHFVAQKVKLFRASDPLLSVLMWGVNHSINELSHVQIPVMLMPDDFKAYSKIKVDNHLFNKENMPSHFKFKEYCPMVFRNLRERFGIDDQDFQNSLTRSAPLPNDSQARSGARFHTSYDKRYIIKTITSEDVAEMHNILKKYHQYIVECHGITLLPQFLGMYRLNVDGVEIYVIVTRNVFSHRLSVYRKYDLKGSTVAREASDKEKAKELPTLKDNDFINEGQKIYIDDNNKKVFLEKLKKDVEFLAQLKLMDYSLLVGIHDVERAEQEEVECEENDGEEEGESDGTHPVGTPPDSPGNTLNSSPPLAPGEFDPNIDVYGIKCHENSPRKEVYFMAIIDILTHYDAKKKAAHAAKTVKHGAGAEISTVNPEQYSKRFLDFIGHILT
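Single end-point luminescence (ADP-Glo) quantified ADP from PI5P4Kalpha turnover; ATP 5 microM final, 1 h at RT, 0.1% CHAPS and 0.28 mM EGTA in HEPES pH 7.4.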
FEN1 inh – blocks human flap endonuclease 1; P39748; Recombinant FEN1 flap cleavage, fluorescence, 15 min; Potency, µM (top dose mostly 114 µM), without a hit: at the highest dose activity change, negative = inhibition, actives largely listed as inhibitors; 390,000 compounds, 0.35% hits; AID 588795; note: potency is the fitted concentration of half-maximal effect; % is set by controls: 0 for no effect and ±100 for the full control effect; nearly all actives have a fitted effect of over 65% in size
Target sequence (P39748 whole entry, looked up): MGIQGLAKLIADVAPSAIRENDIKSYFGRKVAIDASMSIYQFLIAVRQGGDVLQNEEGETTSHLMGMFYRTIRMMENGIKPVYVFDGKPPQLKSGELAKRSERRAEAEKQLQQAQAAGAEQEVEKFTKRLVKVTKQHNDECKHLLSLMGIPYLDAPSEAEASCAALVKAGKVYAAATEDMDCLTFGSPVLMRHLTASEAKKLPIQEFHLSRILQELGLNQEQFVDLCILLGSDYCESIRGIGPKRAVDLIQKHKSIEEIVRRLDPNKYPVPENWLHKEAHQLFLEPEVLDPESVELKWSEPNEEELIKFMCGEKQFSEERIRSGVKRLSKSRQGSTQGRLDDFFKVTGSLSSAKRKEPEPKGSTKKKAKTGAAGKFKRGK
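Potency values derive from four-parameter Hill fits of normalized qHTS data. The reaction used 10 nM FEN1 preincubated 15 min at room temperature with compound, then 50 nM DNA substrate, read at 0 and 15 min.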
Pol kappa inh – blocks human DNA polymerase kappa activity | Q9UBT6 | purified Pol kappa, fluorescent DNA synthesis assay, 10 min | Potency, µM (highest dose often 107 µM), for the others: top-dose activity, negative = inhibition, hits mostly inhibitors | 400,000 compounds, 0.53% hits | AID 588579; note: potency is the fitted concentration of half-maximal effect; % is set by controls: 0 for no effect and ±100 for the full control effect
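Kinetic fluorescence readout at 0 and 10 min followed reaction start with substrate at 50 nM final. Beforehand, enzyme (10 nM Pol kappa) stood 15 min with compound at room temperature; buffer-only wells were negative controls.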
Pol eta inh – inhibitors of human DNA polymerase eta; Q9Y253; recombinant Pol eta, fluorescent DNA replication assay; Potency, µM (series often up to 114 µM), inactives show top-dose activity change, negative = inhibition, hits mostly inhibitors; 390,000 compounds, 1.2% hits; AID 588591; note: potency is the fitted concentration of half-maximal effect; % is set by controls: 0 for no effect and ±100 for the full control effect
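Fluorescent replication assay: 50 nM final substrate added after a 15 min room-temperature compound preincubation with 10 nM enzyme. Signal taken at 0 min and again at 10 min.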
Pol iota inh – DNA polymerase iota (human) inhibition; Q9UNA4; Pol iota fluorescent replication assay, 10 min; Potency, µM (series often up to 115 µM), inactives show top-dose activity, negative = inhibition, hits mostly inhibitors; 390,000 compounds, 1% hits; AID 588590; note: potency is the fitted concentration of half-maximal effect
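Pol iota at 10 nM preincubated 15 min with compounds at room temperature; reaction started with fluorescent substrate, 50 nM final. Fluorescence read kinetically at 0 and 10 min; buffer-only wells as negative control.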
Starred values were filed as active, the others as inactive; u = inconclusive; x = not tested or not shown; [ ] = another dose, or the depositor's remark. Hits are enriched below; roughly 2.8% of the tested compounds scored in any of these assays. Unless noted, calls come from the whole dose curve; as a rule, active = well fitted curve in the direction sought with a large enough effect; inconclusive = small, poorly fitted or top-dose-only effect, or another doubt; inactive = no such curve, though single readings can be large; an effect the other way counts as inactive or inconclusive.

SMILES	POLB inh	PI5P4K alpha inh	FEN1 inh	Pol kappa inh	Pol eta inh	Pol iota inh
Cc1ccc2c(c1)C(c1ccc(F)cc1)N(C(=O)c1ccc(S(=O)(=O)N3CCCCC3)cc1)CC(=O)N2 (stereo unspecified)	30.8%	x	-11.4%	-3.3%	-24.9%	-11.8%
COc1ccc(CNC(=O)CN2C(=O)CCSc3ccc(S(=O)(=O)N4CCCC4)cc32)cc1	42.0%	-2.4	0.7%	3.3%	-21.2%	-4.8%
CN1CCC(N2CCN(c3cccc(C(F)(F)F)c3)CC2)CC1	1.6%	x	-17.6%	0.9%	-7.6%	35.5µM*
Cc1cc(C(=O)N/N=C/c2ccc(O)c(O)c2O)c(C)n1-c1ccccc1	u	-62.0*	-29.0%	-17.9%	-26.4%	-17.9%
CS(=O)(=O)c1ccc(Cl)c(NC(=O)C2CC(=O)N(Cc3ccco3)C2)c1 (stereo unspecified)	x	0.8	-0.3%	u	-25.6%	79.4µM*
C[N+]1(CC(=O)c2ccccc2)CCc2ccccc2C1 (stereo unspecified)	x	x	19.0%	-4.5%	x	-13.5%
CCN1CCCC1CNCc1cccc(OC)c1OCc1ccccc1 (stereo unspecified)	-5.3%	3.2	3.2%	4.6%	-10.2%	0.0%
COc1cc2nc(CC(O)c3nc4cc(OC)c(OC)cc4[nH]3)[nH]c2cc1OC (stereo unspecified)	x	x	u	10µM*	x	3.16µM*
CS(=O)(=O)c1ccc(N)c(SSc2cc(S(C)(=O)=O)ccc2N)c1	x	-80.5*	u	-15.5%	-4.1%	u
O=C(NC(NNc1ccc([N+](=O)[O-])cc1)(C(F)(F)F)C(F)(F)F)c1ccc(F)cc1	-15.2%	-71.1*	-12.2%	-24.8%	-13.4%	-3.6%
CC(=O)N1CC(=O)N(c2ccccc2)C1=O	22.4%	5.5	-6.1%	-11.2%	-19.4%	0.6%
Cc1c(OCC(=O)N[C@H](C(=O)O)c2ccccc2)ccc2c3c(c(=O)oc12)CCCC3	u	-9.5	-9.5%	u	56.2µM*	u
CC[C@H](C)N(C)C(=O)c1cc2ccccc2c(-c2ccccc2Cl)n1	x	x	x	-7.8%[19.4 µM]	x	x
O=c1c2c([nH]c3ccccc13)C(=C1CCCC1)CC2	31.6µM*	-51.6*	-6.9%	39.8µM*	20µM*	u
Nc1cccc(/C=C/c2ccnc3ccccc23)c1	x	x	-15.5%	-18.3%	x	24.2%
CC(C)(C)c1ccc(Cn2cnc3c(cnn3C(C)(C)C)c2=O)cc1	x	x	14.1%	6.1%	x	-16.4%
Cc1ccc(/C=N/NC(=O)c2cc(-c3ccncc3)nc3ccccc23)o1	1.1%	-21.8	-19.8%	-7.0%	-4.0%	22.8%
COc1cc(/C=C2\S/C(=N/S(=O)(=O)c3ccccc3)NC2=O)c([N+](=O)[O-])cc1OC	20.6%	-54.9*	u	-29.7%	22.4µM*	u
CS(=O)(=O)c1ccc(S(=O)(=O)N2CCN(C(=O)C(O)c3ccccc3)CC2)cc1 (stereo unspecified)	x	-3.2	x	x	x	x
Cc1nc(CC(=O)N/N=C/c2ccc(OCC(=O)O)cc2)cs1	4.0%	-1.3	41.5%	8.7%	-32.1%	-21.8%
CC(=O)Nc1ccc(S(=O)(=O)CC(=O)CS(=O)(=O)c2ccc(NC(C)=O)cc2)cc1	x	-6.2	x	x	35.5µM*	x
CN(C)c1ccc(C=c2c3cc(O)ccc3n3c2cc(-c2ccccc2)[n+]3C)cc1	x	-53.7*	7.94µM*	u	u	50.1µM*
CSc1ncccc1C(=O)Nc1cc(Cl)ccc1N1CCOCC1	x	3.1	-15.0%	-22.8%	-8.9%	5.3%
COc1cc(OC)c(NC(=O)N2CCc3cc(S(=O)(=O)N4CCC(C)CC4)ccc32)cc1Cl	39.3%	x	-0.8%	-8.8%	x	-14.5%
CC(C)N1CCc2nc(SCC(=O)Nc3cccc(F)c3)[nH]c(=O)c2C1	4.8%	x	11.3%	11.0%	-13.0%	27.0%
SMILES	POLB inh	PI5P4K alpha inh	FEN1 inh	Pol kappa inh	Pol eta inh	Pol iota inh
COc1cc(CNC(=O)c2ccc3c(c2)c(C)c(C)n3Cc2cccc(C)c2)cc(OC)c1OC	-1.6%	x	3.6%	-20.3%	-18.8%	11.0%
COc1ccc(-n2cccc2/C=C2/NC(=O)N(c3cccc(Cl)c3)C2=O)cc1	17.9%	-11.6	2.3%	-2.0%	-1.4%	18.1%
CCn1c(=O)c(-[n+]2ccccc2)c(O)c2ccccc21	5.4%	-0.7	35.5µM*	-4.7%	9.8%	u
Cc1occc1-c1nnc(SCC(=O)NC2CCCCC2C)o1 (stereo unspecified)	x	6.9	-3.8%	5.7%	-14.0%	18.3%
O=c1[nH]c2ccccc2c(O)c1O	45.8%	-96.3*	-15.3%	3.4%	5.6%	u
Nc1n[nH]c(=S)n1-c1ccc(Cl)cc1	-23.9%	-54.2*	14.7%	10.0%	2.3%	-1.5%
Cc1ccc2nc(NC(=O)CSc3nccn3Cc3ccc(Cl)cc3)sc2c1	-0.7%	x	4.0%	-7.1%[60.1 µM]	-1.7%	-0.9%
Cc1cc(C)n2c(=S)[nH]nc2n1	10.8%	-75.9*	-0.9%	-13.9%	-1.2%	3.4%
O=C(CNS(=O)(=O)c1c(F)cccc1F)NC1CCCc2ccccc21 (stereo unspecified)	x	-12.3	-3.5%	-15.1%	-8.0%	7.5%
Cc1[nH]n(-c2ccccc2)c(=S)c1C=Nc1cccc([N+](=O)[O-])c1	50.3%	-105.1*	-10.2%	-5.1%	-12.1%	22.9%
COc1ccc(N(CCCN2C(=O)c3cccc4cccc(c34)C2=O)C(=O)c2ccncc2)cc1	0.7%	-0.5	-13.9%	-3.7%	-4.8%	12.0%
N[C@@H](Cc1cc(I)c(Oc2ccc(O)cc2)c(I)c1)C(=O)O	x	x	x	2.3%[19.4 µM]	x	x

Bioassay records as filed in PubChem BioAssay.
